HIF act: HIF pathway transcriptional activators, primary screen, cell-based, U2OS HRE-luciferase, luminescence. U2OS HRE-luciferase reporter; normalized: DMSO 0%, desferrioxamine 100%. activation, % at 7.5 µM (by protocol). 300,000 compounds, 0.32% hits;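 active = mean activation of at least 10% of the iron chelator positive control signal, with at least half of replicates also reaching 10%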
C2C12 statin: suppressors of statin myotoxicity in C2C12 myotubes, primary screen, cell-based, single point, plate reader; 330,000 compounds, 0.78% hits; AID 602340, 2012; rescue of ATP level, % at 7.49 µM; C2C12 myotubes + simvastatin, ATP luminescence, 48 h; scaled: DMSO 0, geranylgeraniol control 100;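 active = mean ATP rescue above about 67%, or every replicate alone reaching that limit, limit read from the data, passing the limit was not always enough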;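 also: myotubes were challenged with 10 µM simvastatin during compound exposure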
PGC1a acetyl inh: inhibitors of PGC1a acetylation signal, primary screen, cell-based, U2OS, AlphaScreen, inhibitor mode; AlphaScreen anti-acetyl-lysine; with virally co-expressed GCN5 acetyltransferase; inhibition, % at 15.6 µM; 350,000 compounds, 0.17% hits;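 active = every replicate shows inhibition of at least 40%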
AI-2 QS mod: Vibrio harveyi AI-2 quorum sensing modulators, primary screen, JMH597 strain, luminescence/OD600 ratio. Vibrio harveyi JMH597 AI-2 luminescence/OD600 ratio, 9 h; hits give low values; strain lacks LuxN and CqsS sensors; 0 = neutral-control median. activity change, % at 7.5 µM. 300,000 compounds, 0.4% hits. AID 2094, 2009; in the data active = activity change below about -75%, passing the limit was not always enough;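 also: luminescence divided by OD600 gain over 9 h not by final OD600 alone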
Rce1 inhib: yeast Rce1p protease inhibitors, primary screen, biochemical, fluorescence, cell-free homogeneous | CAAX prenyl protease 2 (Saccharomyces cerevisiae (strain ATCC 204508 / S288c)), Q03530 | yeast membranes, quenched prenylated peptide cleavage fluorescence | calls only | 290,000 compounds, 0.27% hits;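 active = fall in fluorescence gain of 50% or more versus controls, with final raw signal at or below 3038400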
Target sequence (Q03530 whole entry, looked up): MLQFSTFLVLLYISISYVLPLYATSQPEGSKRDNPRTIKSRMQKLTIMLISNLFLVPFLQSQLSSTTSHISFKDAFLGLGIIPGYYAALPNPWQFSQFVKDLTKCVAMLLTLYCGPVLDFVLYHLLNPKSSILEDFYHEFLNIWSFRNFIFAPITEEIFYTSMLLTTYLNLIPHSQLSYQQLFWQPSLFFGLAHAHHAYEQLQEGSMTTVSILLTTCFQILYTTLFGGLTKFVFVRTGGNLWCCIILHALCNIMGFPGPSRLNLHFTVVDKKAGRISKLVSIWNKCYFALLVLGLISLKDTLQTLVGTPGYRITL
Numbers stand for hits; – = inactive; · = no result shown; + = active, no number. A selection: hits, their analogues and other compounds. The true share with any hit is near 1.3%.

SMILES | HIF act | C2C12 statin | PGC1a acetyl inh | AI-2 QS mod | Rce1 inhib
OCCNc1cc(-n2nc(-c3ccccc3)cc2-c2ccccc2)ncn1 | – | 113.8 | – | – | –
CCCCn1c(=O)c(-c2ccccc2)c(O)c2ccccc21 | – | 120 | – | – | +
COc1ccc(S(=O)(=O)n2nc(OC(=O)C3CCCCC3)cc2N)cc1 | – | 106 | – | – | –
COc1ccc(Cc2nc(C(=O)Nc3ccc(OC)cc3)cs2)cc1 | – | 122.4 | – | – | –
COCCn1c(=S)[nH]c2cc(C(=O)N3CCc4ccccc43)ccc2c1=O | – | – | – | -78 | –
O=C(C[C@@H]1CC[C@H]2[C@@H](COC[C@@H](O)CN2C(=O)c2ccncc2)O1)NCc1cccc(F)c1 | · | – | – | · | ·
COc1cc(/C=C/C(=O)/C=C(O)/C=C/c2ccc(O)c(OC)c2)ccc1O | · | 140 | · | · | ·
Cc1ccc(C(=O)Nc2nnc(-c3ccco3)o2)cc1 | – | · | – | – | –
CC(C)NC(=O)Nc1ccc2c(c1)C(=O)N([C@@H](C)CO)C[C@H](C)[C@H](CN(C)Cc1ccccc1)O2 | · | 77.0 | – | · | ·
O=C(O)C(C(=O)/C=C/c1ccco1)=C1SCCS1 | – | 68.3 | – | – | –
Cc1ccc(CNC(=O)NC2CCCCC2)cc1 | 18 | · | – | -89 | –
COc1cccc(S(=O)(=O)N2C[C@@H](O)COC[C@H]3O[C@H](CC(=O)N4CCOCC4)CC[C@@H]32)c1 | · | – | – | · | ·
CO[C@@H]1CN(C)C(=O)c2cc(NC(=O)c3cccc(Oc4ccccc4)c3)ccc2OC[C@@H](C)NC[C@@H]1C | · | – | – | · | ·
CCCCOC(=O)Oc1ccc2c(=O)c(Oc3cccc(C)c3)coc2c1 | – | · | – | -77 | –
CC(C)C#Cc1ccc([C@@H]2[C@H](CO)N3C(=O)CN(C(=O)C4CCCCC4)C[C@@H]23)cc1 | · | · | – | · | ·
CC(C)(CSc1ncccn1)NS(=O)(=O)c1ccccc1 | – | 120 | – | – | –
C[C@@H]1CN([C@@H](C)CO)C(=O)c2cc(NS(=O)(=O)c3ccc(Cl)cc3)ccc2O[C@@H]1CN(C)C(=O)Nc1ccccc1 | · | – | – | · | ·
Cc1noc(C)c1NC(=O)N[C@H]1CC[C@@H](CC(=O)N2CCCCC2)O[C@H]1CO | · | – | – | · | ·
Cn1c(SCC(=O)Nc2ccccc2C(F)(F)F)nc2c(c1=O)SCC2 | – | – | · | – | –
N#CC1=C(N)N(c2ccccc2)C(=O)C1 | – | 105.8 | – | – | ·
CNC(=O)C[C@@H]1CC[C@@H]2[C@@H](COc3ccc(NC(=O)Nc4cc(C)cc(C)c4)cc3C(=O)N2C)O1 | · | – | – | · | ·
COC(=O)c1scc(C)c1NC(=O)c1ccc(Cl)cc1 | – | – | · | – | –
N#CCCN1CCN(CCC#N)CC1 | – | – | – | – | –
Cc1noc(C)c1S(=O)(=O)N(C)C[C@@H]1Oc2ccc(NC(=O)CCN3CCOCC3)cc2CC(=O)N([C@@H](C)CO)C[C@@H]1C | · | · | – | · | ·
O=C(CCS(=O)(=O)c1ccccc1)Nc1ncc([N+](=O)[O-])s1 | – | 75 | – | – | –
SMILES | HIF act | C2C12 statin | PGC1a acetyl inh | AI-2 QS mod | Rce1 inhib
O=C(CCN1C(=O)S/C(=C/c2ccc(F)cc2)C1=O)Nc1ccc(O)c(C(=O)O)c1 | – | – | · | – | –
O=C1c2ccccc2C(=O)N1CC(=O)N1c2ccccc2CCc2ccccc21 | – | · | – | – | –
CCC1CCCCN1C(=S)NC(=O)c1ccc([N+](=O)[O-])cc1 (configuration not stated) | – | · | · | – | –
COc1ccc(C(=O)NC(C)c2ccccc2)cc1Br (configuration not stated) | – | · | – | – | –
C[C@H](CO)N1C[C@H](C)[C@H](CN(C)CC2CCCCC2)Oc2c(NC(=O)Nc3ccc4c(c3)OCO4)cccc2C1=O | · | – | – | · | ·
COc1cnc(SCc2c(Cl)cccc2Cl)nc1Cl | – | 88 | – | – | –
O=C(CN1CCC(NC(=O)c2ccc(Br)cc2)CC1)NCc1cccs1 | – | – | – | – | +
CC1(C)CC2CC(C)(CN2S(=O)(=O)c2ccc(N)cc2)C1 (configuration not stated) | – | – | – | – | +
